Assay results from PubChem BioAssay AID1159580 (chemical genetic matrix, 2015).
Out of some 5,500 compounds screened, about 2,000 (36%) were called active. Another 18% or so got no clear call; they are omitted. Cut-off read from the data, not from the text of the source: active = normalized growth mostly below about 0.91 (no sharp cut-off); inconclusive = no clear call, values can overlap the other calls; inactive = mostly above about 0.92. This is one part of the list.

Experiment: chemical genetic growth profiling, strain panel (AID 1159580);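 note: tested at 20 µM; growth read once vehicle control cultures reached saturation at 30 °C; 1 = growth at the plate median or of vehicle wells; lower values mean less growth of the strain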
Conditions: S. cerevisiae deletion strains, growth OD

Measured: normalized growth

COC(=O)C(O)[C@H]1C(C)(C)[C@@H](OC(C)=O)[C@@H]2CC3=C4CC(=O)O[C@@H](c5ccoc5)[C@]4(C)CCC3[C@@]1(C)C2=O (some centres not stated)
inactive: locus YBR021W, strain FUR4, active compounds read low 0.99 | locus YBR229C, strain ROT2, active compounds read low 0.996 | locus YCL029C, strain bik1, active compounds read low 1.02 | locus YDL035C, strain GPR1, active compounds read low 0.994 | locus YDL074C, strain BRE1, active compounds read low 0.941 | locus YDL101C, strain DUN1, active compounds read low 1.01 | locus YDL185W, strain tfp1, active compounds read low 1.01 | locus YDL192W, strain arf1, active compounds read low 0.986 | locus YDR101C, strain arx1, active compounds read low 1.01 | locus YDR162C, strain NBP2, active compounds read low 0.963 | locus YDR318W, strain mcm21, active compounds read low 0.989 | locus YDR388W, active compounds read low 1 | locus YDR502C, strain sam2, active compounds read low 1 | locus YER110C, active compounds read low 1 | locus YER155C, strain BEM2, active compounds read low 1.01 | locus YER167W, strain BCK2, active compounds read low 0.986 | locus YGL078C, strain dbp3, active compounds read low 1.01 | locus YGL086W, strain mad1, active compounds read low 0.979 | locus YGL248W, strain PDE1, active compounds read low 0.992 | locus YGR135W, strain pre9, active compounds read low 0.97 | locus YGR252W, strain gcn5, active compounds read low 0.989 | locus YHR079C, strain IRE1 (second series), active compounds read low 1 | locus YHR094C, strain hxt1, active compounds read low 1 | locus YHR129C, strain ARP1, active compounds read low 0.989 | locus YHR200W, strain rpn10, active compounds read low 1 | locus YIL066C, strain RNR3, active compounds read low 0.981 | locus YIL073C, strain SPO22, active compounds read low 1 | locus YIL125W, strain kgd1, active compounds read low 1.01 | locus YIR030C, strain dcg1, active compounds read low 1.01 | locus YJL095W, strain BCK1, active compounds read low 0.915 | locus YJL134W, strain LCB3, active compounds read low 0.995 | locus YJL168C, strain set2, active compounds read low 0.995 | locus YJL187C, strain SWE1 (second series), active compounds read low 0.993 | locus YJR043C, strain POL32, active compounds read low 1.02 | locus YJR075W, strain HOC1, active compounds read low 0.995 | locus YKL009W, strain mrt4, active compounds read low 1.01 | locus YKL068W, active compounds read low 1 | locus YKL085W, strain MDH1 (second series), active compounds read low 0.995 | locus YKL085W, strain MDH1, active compounds read low 0.995 | locus YKL190W, strain CNB1, active compounds read low 0.998 | locus YKR001C, strain vps1, active compounds read low 0.977 | locus YLR039C, strain RIC1, active compounds read low 0.764 | locus YLR058C, strain SHM2, active compounds read low 0.99 | locus YLR102C, strain apc9, active compounds read low 0.993 | locus YLR262C, strain YPT6, active compounds read low 0.805 | locus YLR268W, strain sec22, active compounds read low 0.983 | locus YLR330W, strain CHS5, active compounds read low 0.992 | locus YLR371W, strain rom2, active compounds read low 0.982 | locus YLR418C, strain cdc73, active compounds read low 0.906 | locus YML016C, strain PPZ1, active compounds read low 0.994 | locus YML032C, strain rad52, active compounds read low 1 | locus YML124C, strain tub3, active compounds read low 1 | locus YMR078C, strain ctf18, active compounds read low 0.983 | locus YMR223W, strain ubp8, active compounds read low 0.99 | locus YMR307W, strain GAS1, active compounds read low 0.76 | locus YNL067W, strain RPL9B, active compounds read low 0.991 | locus YNL233W, strain BNI4, active compounds read low 0.984 | locus YNL250W, strain rad50, active compounds read low 1.02 | locus YNL271C, strain bni1, active compounds read low 0.998 | locus YNL298W, strain CLA4, active compounds read low 1.01 | locus YNL307C, strain MCK1, active compounds read low 0.991 | locus YNL322C, strain KRE1, active compounds read low 1 | locus YNR052C, strain pop2, active compounds read low 0.99 | locus YOL012C, strain htz1 0.744 | locus YOL147C, strain pex11, active compounds read low 1 | locus YOR061W, strain CKA2, active compounds read low 0.997 | locus YOR069W, strain VPS5, active compounds read low 0.996 | locus YOR136W, strain idh2, active compounds read low 1.01 | locus YOR144C, strain elg1, active compounds read low 1 | locus YOR184W, strain ser1, active compounds read low 0.965 | locus YOR316C, strain cot1, active compounds read low 1.01 | locus YPL055C, strain LGE1, active compounds read low 1.01 | locus YPR119W, strain clb2, active compounds read low 1 | locus YPR141C, strain kar3, active compounds read low 0.992 | locus YPR163C, strain tif3, active compounds read low 1 | locus YPR167C, strain met16, active compounds read low 1 | strain wtn01, active compounds read low 0.995
